Reference: PubChem BioAssay AID1159580 (chemical genetic matrix, 2015)
The whole screen tested about 5,500 compounds, of which about 2,000 (36%) were called active. Roughly 18% stayed inconclusive and do not appear here. No stated cut-off is given here; in the data, active means normalized growth mostly below about 0.91 (no sharp cut-off); inconclusive means no clear call, values can overlap the other calls; inactive means mostly above about 0.92. The list shows a part of the results.

Experiment: chemical genetic growth profiling, strain panel (AID 1159580);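 further: tested at 20 µM; growth read once vehicle control cultures reached saturation at 30 °C; 1 = growth at the plate median or of vehicle wells; lower values mean less growth of the strain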
Details: S. cerevisiae deletion strains, growth OD

Measured: normalized growth

COc1cc(C(=O)OCCCN2CCCN(CCCOC(=O)c3cc(OC)c(OC)c(OC)c3)CC2)cc(OC)c1OC
inactive: locus YAL040C, strain CLN3, hits give low values 0.967 | locus YCL061C, strain MRC1 (second series), hits give low values 1.01 | locus YDR150W, strain NUM1, hits give low values 0.998 | locus YDR363W, strain ESC2, hits give low values 1.03 | locus YER002W, strain NOP16, hits give low values 1.03 | locus YMR307W, strain GAS1, hits give low values 1.01 | locus YNL175C, strain NOP13, hits give low values 1.01 | locus YNL197C, strain WHI3, hits give low values 1 | locus YNL224C, strain SQS1, hits give low values 1.01 | locus YOR083W, strain WHI5 (second series), hits give low values 0.972 | locus YPL055C, strain LGE1, hits give low values 1.02
